Source: PubChem BioAssay (NCI)
This is part of a sample that, as a whole, favours compounds with a hit. Of some 83,000 tested, about 20% had one in any assay.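 Step 1: grow cells in 96-well plates. Step 2: add test compound at a single concentration. Step 3: incubate 48 h. Step 4: record percent growth.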 Calls of active or inactive are those of the source. The calls were made as follows: active = growth percent below 10; inactive = the rest.

Tested on: UO-31 renal
Assay: NCI-60 one-dose screen, 48 h (100 = growth as untreated, 0 = no growth, -100 = all killed)
Details: 10 µM unless noted

Question: With `CC(C)(C)OC(=O)NC(CSCc1ccccc1)C(=O)ON1C(=O)CCC1=O` (stereo not given) as the molecule, how does the growth read?
Answer: 90.8% (inactive)

Question: Which growth does the source give for `Nc1cccc(Cl)c1N` here?
Answer: 71.2% (inactive)

Question: Which growth does the source give for `C/C(=C\c1ccc(OCC(=O)O)c(Cl)c1Cl)[N+](=O)[O-]` here?
Answer: 111% (inactive)

Question: For `CCOC(=O)C1=C(C)NC(C)=C(C(=O)OCC)C1(C)C`, which growth is on record?
Answer: 100% (inactive)

Question: For `N#C/C(=C1C=C/C(=N/O)C(Cl)=C/1)c1ccc(Cl)cc1`, which growth is on record?
Answer: 44.9% (inactive)

Question: With `CCC(C)/C(=C\C#N)NCCCN/C(=C/C#N)C(C)CC` (stereo not given) as the molecule, how does the growth read?
Answer: 82.4% (inactive)

Question: For `Cn1ncc2c(Sc3ccc(Cl)cc3)ncnc21`, which growth is on record?
Answer: 71% (inactive)

Question: How did the growth turn out when `O=C(CSC1CCc2ccccc21)N/N=C/c1ccccc1O` (stereo not given) was run?
Answer: 20% (inactive)

Question: `CC1(c2ccc(Cl)cc2)OC(=O)CC(=O)O1` was tested. Which growth did it give?
Answer: 90.3% (inactive)

Question: For `O=C1C(Cl)=C(Nc2ccccn2)C(=O)c2ccccc21`, which growth is on record?
Answer: 12.6% (inactive)

Question: `Cc1ccc2nc(Cl)cc(=O)n2c1` was tested. Which growth did it give?
Answer: 84.3% (inactive)

Question: With `CC1CCC(C)N(C)C1` (stereo not given) as the molecule, how does the growth read?
Answer: 84.6% (inactive)

Question: `CCc1cnc(=S)n(-c2ccccc2)c1` was tested. Which growth did it give?
Answer: 97% (inactive)

Question: For `CC(=O)Nc1nc(N)nc(NC(C)=O)c1N=O`, which growth is on record?
Answer: 93.3% (inactive)

Question: Which growth does the source give for `O=C(c1ccccc1)C1OC1c1ccc([N+](=O)[O-])cc1` (stereo not given) here?
Answer: 136% (inactive)

Question: Which growth does the source give for `CC(=O)Nc1scc[n+]1Cc1ccccc1` here?
Answer: 91.1% (inactive)

Question: For `C=C1CCC2C3(C)COC(c4ccccc4)OC3CCC2(C)C1/C=C/C1=CCOC1=O` (stereo not given), which growth is on record?
Answer: 52.6% (inactive)

Question: Which growth does the source give for `CCN(CC)CCOc1ccc(Cl)c(C)c1` here?
Answer: 86.5% (inactive)

Question: `O=C(Oc1ccccc1[N+](=O)[O-])C1CCCN1C(=O)OCc1ccccc1` (stereo not given) was tested. Which growth did it give?
Answer: 90.1% (inactive)

Question: How did the growth turn out when `CC(=O)Nc1ccc(S(=O)(=O)n2ccc(-c3ccc4c(c3)CCC(C)(C)O4)n2)cc1` was run?
Answer: 67.9% (inactive)

Question: Which growth does the source give for `CC(C)(C)OC(=O)NCCc1ccc(N=C=S)cc1` here?
Answer: 62.7% (inactive)

Question: For `O=C1CCCCC1(c1ccccc1)c1ccccc1`, which growth is on record?
Answer: 98.8% (inactive)

Question: With `Nc1nc(=O)c2ccccc2s1` as the molecule, how does the growth read?
Answer: 78.3% (inactive)

Question: Which growth does the source give for `COC(OC)c1ccccc1` here?
Answer: 85.4% (inactive)

Question: `C=C[C@@H]1C[C@H](O)Cc2cc(F)ccc2N1` was tested. Which growth did it give?
Answer: 103% (inactive)

Question: How did the growth turn out when `CN(C)c1ncnc2c1ccn2C1OC(CO)C(O)C1O` (stereo not given) was run?
Answer: 24.8% (inactive)

Question: Which growth does the source give for `NC1=NN(O)C2=CC([N+](=O)[O-])C=CC2=N1` (stereo not given) here?
Answer: 93.3% (inactive)

Question: Which growth does the source give for `O=C([O][Sn]([O]C(=O)c1ccccn1)([c]1ccccc1)[c]1ccccc1)c1ccccn1` here?
Answer: 82.4% (inactive)

Question: With `C=C(C)[C@@H]1C[C@H](O)Cc2cc(F)ccc2N1` as the molecule, how does the growth read?
Answer: 75.5% (inactive)

Question: How did the growth turn out when `CNC(=S)NNC(=O)C1CC1` was run?
Answer: 77.5% (inactive)

Question: Which growth does the source give for `CCOC(=O)C1CCNC(=O)C1=O` (stereo not given) here?
Answer: 94.2% (inactive)

Question: `COc1ccc(CNCCCN2C(=O)c3ccc4c5c(ccc(c35)C2=O)C(=O)N(CCCNCCCCNCCCN)C4=O)c(OC)c1OC` was tested. Which growth did it give?
Answer: 51.4% (inactive)

Question: How did the growth turn out when `Cc1ccc(S(=O)(=O)C2=C3C(=C(c4ccccc4)c4ccccc43)CN(S(=O)(=O)c3ccc(C)cc3)C2)cc1` was run?
Answer: 32.3% (inactive)

Question: Which growth does the source give for `COc1cc2c(c(OC)c1OC)-c1ccc(N)c(=O)cc1[C@@H](NC(C)=O)CC2` here?
Answer: 40% (inactive)

Tested on: TK-10 renal
Assay: as above
Details: 10 µM unless noted

Question: Which growth does the source give for `Nc1cccc(Cl)c1N` here?
Answer: 93% (inactive)

Question: For `C/C(=C\c1ccc(OCC(=O)O)c(Cl)c1Cl)[N+](=O)[O-]`, which growth is on record?
Answer: 113% (inactive)

Question: `CCOC(=O)C1=C(C)NC(C)=C(C(=O)OCC)C1(C)C` was tested. Which growth did it give?
Answer: 109% (inactive)

Question: `N#C/C(=C1C=C/C(=N/O)C(Cl)=C/1)c1ccc(Cl)cc1` was tested. Which growth did it give?
Answer: 51.2% (inactive)

Question: How did the growth turn out when `Cn1ncc2c(Sc3ccc(Cl)cc3)ncnc21` was run?
Answer: 82.7% (inactive)

Question: `O=C(CSC1CCc2ccccc21)N/N=C/c1ccccc1O` (stereo not given) was tested. Which growth did it give?
Answer: 37.1% (inactive)

Question: With `CC1(c2ccc(Cl)cc2)OC(=O)CC(=O)O1` as the molecule, how does the growth read?
Answer: 121% (inactive)

Question: With `CCCCCCCCCCCCCCCCNC(=O)OC(C)C` as the molecule, how does the growth read?
Answer: -3.04% (active)

Question: Which growth does the source give for `Cc1ccc2nc(Cl)cc(=O)n2c1` here?
Answer: 109% (inactive)

Question: For `CC1CCC(C)N(C)C1` (stereo not given), which growth is on record?
Answer: 102% (inactive)

Question: `CC(=O)Nc1nc(N)nc(NC(C)=O)c1N=O` was tested. Which growth did it give?
Answer: 114% (inactive)

Question: How did the growth turn out when `COc1cc(C2CC(c3ccc4c(c3)OCO4)=NN2C(C)=O)cc(OC)c1OC` (stereo not given) was run?
Answer: 38.2% (inactive)

Question: With `O=C(c1ccccc1)C1OC1c1ccc([N+](=O)[O-])cc1` (stereo not given) as the molecule, how does the growth read?
Answer: 50% (inactive)

Question: For `COc1ccc2c(c1)C(c1cc(OC)c3c(c1)OCO3)C1=C(COC1=O)N2` (stereo not given), which growth is on record?
Answer: 60.8% (inactive)

Question: `C=C1CCC2C3(C)COC(c4ccccc4)OC3CCC2(C)C1/C=C/C1=CCOC1=O` (stereo not given) was tested. Which growth did it give?
Answer: 61.3% (inactive)

Question: How did the growth turn out when `CCN(CC)CCOc1ccc(Cl)c(C)c1` was run?
Answer: 116% (inactive)

Question: How did the growth turn out when `O=C(Oc1ccccc1[N+](=O)[O-])C1CCCN1C(=O)OCc1ccccc1` (stereo not given) was run?
Answer: 112% (inactive)

Question: For `CC(=O)Nc1ccc(S(=O)(=O)n2ccc(-c3ccc4c(c3)CCC(C)(C)O4)n2)cc1`, which growth is on record?
Answer: 55.1% (inactive)

Question: How did the growth turn out when `COc1cc(C2CC(c3ccc4c(c3)OCO4)=NN2C=O)cc(OC)c1OC` (stereo not given) was run?
Answer: 53.2% (inactive)

Question: Which growth does the source give for `Nc1nc(=O)c2ccccc2s1` here?
Answer: 114% (inactive)

Question: `CN1C=CN(Cc2ccc(-c3ccccn3)nc2)[CH-]1.CN1C=CN(Cc2ccc(-c3ccccn3)nc2)[CH-]1.[Au+3]` was tested. Which growth did it give?
Answer: 67.4% (inactive)

Question: With `COC(OC)c1ccccc1` as the molecule, how does the growth read?
Answer: 117% (inactive)

Question: `C=C[C@@H]1C[C@H](O)Cc2cc(F)ccc2N1` was tested. Which growth did it give?
Answer: 97.7% (inactive)

Question: With `CN(C)c1ncnc2c1ccn2C1OC(CO)C(O)C1O` (stereo not given) as the molecule, how does the growth read?
Answer: 40.9% (inactive)

Question: For `NC1=NN(O)C2=CC([N+](=O)[O-])C=CC2=N1` (stereo not given), which growth is on record?
Answer: 121% (inactive)

Question: How did the growth turn out when `O=C([O][Sn]([O]C(=O)c1ccccn1)([c]1ccccc1)[c]1ccccc1)c1ccccn1` was run?
Answer: 30.1% (inactive)

Question: How did the growth turn out when `C=C(C)[C@@H]1C[C@H](O)Cc2cc(F)ccc2N1` was run?
Answer: 92.3% (inactive)

Question: Which growth does the source give for `CNC(=S)NNC(=O)C1CC1` here?
Answer: 119% (inactive)

Question: `CCOC(=O)C1CCNC(=O)C1=O` (stereo not given) was tested. Which growth did it give?
Answer: 103% (inactive)

Question: For `COc1ccc(CNCCCN2C(=O)c3ccc4c5c(ccc(c35)C2=O)C(=O)N(CCCNCCCCNCCCN)C4=O)c(OC)c1OC`, which growth is on record?
Answer: 25.7% (inactive)

Question: Which growth does the source give for `COc1cc2c(c(OC)c1OC)-c1ccc(N)c(=O)cc1[C@@H](NC(C)=O)CC2` here?
Answer: 33.4% (inactive)
